# MPTP block = inhibitors of mitochondrial permeability transition pore; isolated mouse mitochondria, Ca2+ swelling absorbance, 30 min; inhibition, % at 10 µM; 1.4% of 360,000 active; AID 602449;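 active = inhibition of 50% or more, scaled per plate between neutral and stimulator controls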;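 also: 0% = DMSO wells given calcium and 100% = 1 mM EGTA wells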
# KLK7 zymogen act = activates the human kallikrein-7 zymogen. 0.9% of 370,000 active. activation, % at 7 µM. purified proKLK7, EDANS-DABCYL substrate fluorescence; 100% is mature enzyme control, 0% vehicle. P49862;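 active = activation above the mean of all tested compounds plus 3 SD, computed per campaign excluding outliers beyond control limits, cut at about 13% in these data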
# Target sequence (P49862 whole entry, looked up): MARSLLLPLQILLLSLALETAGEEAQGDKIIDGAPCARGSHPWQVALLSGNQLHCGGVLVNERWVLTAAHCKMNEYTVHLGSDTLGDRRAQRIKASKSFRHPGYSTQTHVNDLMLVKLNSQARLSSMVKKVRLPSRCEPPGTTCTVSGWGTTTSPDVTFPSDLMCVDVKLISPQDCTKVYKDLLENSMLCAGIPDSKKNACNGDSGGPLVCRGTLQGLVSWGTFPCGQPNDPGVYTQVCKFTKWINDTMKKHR
# rCAG binder = binds r(CAG) RNA repeats; r(CAG) RNA repeat, TO-PRO-1 dye displacement fluorescence; 1.3% of 370,000 active; inhibition, % at 3 µM;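 active = inhibition above the plate cutoff, the mean of all test compounds on that plate plus 3 SD, cut at about 35% in these data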;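 also: 0% = DMSO alone and 100% = 100 µM mitoxantrone as full dye displacement; higher means more dye released from RNA so lower well fluorescence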
# Pemphigus Ab inh = inhibitors of pemphigus antibody binding to human desmoglein-3. binding (percent of control), % at 10 µM. AID 588358. DSG3-coupled beads, scFv-anti-DSG3-GFP binding, flow cytometry; stronger effect = lower value. 0.48% of 310,000 active;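 active = binding more than 3 SD below its plate's average and above zero; inconclusive = below that plate limit but binding exactly zero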;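 also: hits lower antibody fragment binding to DSG3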
# ADAM17 inh = ADAM17 inhibition, QFRET primary screen; P78536; recombinant ADAM17, EDANS/DABCYL FRET peptide cleavage; inhibition, % at 6.95 µM; 0.83% of 370,000 active; AID 720648;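 active = inhibition above the mean of compounds lying between control limits plus 3 SD, set per campaign, cut at about 8.5% in these data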;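 also: 0% = DMSO-only wells as the low control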
# ADAM10 inh = inhibitors of human ADAM10; O14672; recombinant ADAM10, EDANS/DABCYL FRET peptide cleavage, 3 h; inhibition, % at 7 µM; 0.62% of 370,000 active;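 active = inhibition above a per-campaign cutoff equal to the mean of compounds falling between control-based bounds plus 3 SD, cut at about 20% in these data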;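 also: 0% = DMSO wells while the 100% control is not disclosed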
# rCAG bind conf = r(CAG) RNA repeat binding, confirmation; shares compounds with rCAG binder; TO-PRO-1 dye displacement fluorescence; inhibition, % at 3 µM; 70% of 4,300 active; AID 652065;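 active = inhibition above a per-plate cutoff, the mean inhibition of sample wells plus 3 SD, cut at about 35% in these data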;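 also: loss of TO-PRO-1 fluorescence as compound displaces dye from 1x1 AA loop RNA; 0% = DMSO only wells and 100% = 100 µM mitoxantrone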
# DNA CAG counter = DNA CAG dye complex inhibition counter-screen; 94% of 4,300 active; AID 652068; shares compounds with rCAG binder; inhibition, % at 3 µM; d(CAG) DNA oligo TO-PRO-1 dye displacement, fluorescence;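 active = inhibition above its plate's cutoff, the mean test-well inhibition plus 3 SD, cut at about 4.8% in these data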;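 also: 0% = DNA dye mix with DMSO and 100% = 100 µM mitoxantrone; hits displace the dye from DNA and so lower well fluorescence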
# dCAG dye DR = DNA CAG dye complex inhibition, dose response counter-screen; DNA CAG/GTC duplex TO-PRO-1 dye displacement fluorescence; shares compounds with rCAG binder; IC50, µM; 20% of 250 active; in the data active = IC50 below about 10 µM
# KLK7 act conf = confirmation of human kallikrein-7 zymogen activators; shares compounds with KLK7 zymogen act; purified proKLK7, EDANS-DABCYL substrate fluorescence; scaled: vehicle 0, mature enzyme 100; activation, % at 7 µM; 68% of 3,200 active; AID 686949;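 active = activation, as change over the incubation, above the mean of all tested compounds plus 3 SD, cut at about 13% in these data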
# EDANS interfere = fluorescence interference counter-screen for KLK7 activators; shares compounds with KLK7 zymogen act; EDANS-DABCYL substrate fluorescence interference, no enzyme, 4 h; solvent 0%, active enzyme control 100%; activation, % at 7 µM; 80% of 3,200 active;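 active = activation above the all-compound mean plus 3 SD, ignoring values outside control-based bounds, cut at about 4.8% in these data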;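 also: value is the 4 h activation minus the activation read at time zero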
# ADAM10 confirm = confirmation of inhibitors of human ADAM10; shares compounds with ADAM10 inh; 1% of 2,100 active; inhibition, % at 6.95 µM; ADAM10 QFRET peptide cleavage, EDANS fluorescence;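 active = inhibition above about 20% chosen separately for each screening run, limit read from the data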;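 also: 0% = DMSO wells and 100% = marimastat wells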
# ADAM17 ctr = ADAM17 inhibition, counter-screen for ADAM10 exosite hits. shares compounds with ADAM10 inh. ADAM17 QFRET peptide cleavage, EDANS fluorescence. inhibition, % at 6.95 µM. 0.5% of 2,100 active;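 active = mean triplicate inhibition above the solvent-only control wells' mean plus 3 SD, cut at about 12% in these data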;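 also: 0% = DMSO wells and 100% = marimastat wells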
# The depositor's hits bear a star; i = inactive; ? = inconclusive; · = no result shown. A selection: hits, their analogues and other compounds. The true share with any hit is near 4.7%.
SMILES,MPTP block,KLK7 zymogen act,rCAG binder,Pemphigus Ab inh,ADAM17 inh,ADAM10 inh,rCAG bind conf,DNA CAG counter,KLK7 act conf,EDANS interfere,others
Nc1nc(NCCOCCO)nc(NCc2ccccc2)c1[N+](=O)[O-],0,0,-2,100,4,0,·,·,·,·,
Cc1ccc(C)c(OCCCNCc2ccccc2)c1,4,0,7,117,1,4,·,·,·,·,
N#Cc1c(N(CCO)CCO)nc(N)c2c(N)nc3c(c12)CC(=O)N3CC1CCCO1 (centres undefined),0,30*,35*,92,-72,-212,10,5.7*,43*,49*,
O=C(COC(=O)c1cc(-c2ccco2)nc2ccccc12)NCc1ccccc1,-3,22*,38*,82,-7,-48,10,4,51*,55*,
O=Cc1ccc(/C=C2\c3ccccc3C(=O)N2c2ccccc2)o1,·,34*,41*,·,-14,-78,23,15*,62*,59*,
O=c1[nH]c2cc3c(cc2cc1CN(CC1CCCO1)S(=O)(=O)c1ccc(Cl)cc1)OCCO3 (centres undefined),1,0,0,97,-18,-37,·,·,·,·,
Cc1ccc2nc(-c3ccc(NC(=O)CSc4nnc(-c5cccc(Cl)c5)n4Cc4ccco4)cc3)sc2c1,·,70*,45*,·,-49,-167,16,8.7*,-21,-30,
C=CCOc1ccc(Cl)cc1-c1noc(-c2csc([C@H]3C[C@H](O)[C@@H](CO)O3)n2)n1,1,0,0,·,-1,-1,·,·,·,·,
CC1(C)C2CC[C@]3(C)C(CC=C4[C@@H]5C[C@@](C)(CO)[C@@H](O)C[C@]5(C(=O)O)CC[C@]43C)[C@@]2(C)CC[C@@H]1O (some centres undefined),-1,·,·,·,·,·,·,·,·,·,
CCOC(=O)C1CCCN(C(=O)c2cc(-c3ccco3)nc3ccccc23)C1 (centres undefined),0,31*,39*,84,-278,i,32,15*,31*,34*,
O=C(O)c1cc(-c2cccc(Cl)c2)nc2nc(N3CCCCC3)sc12,0,26*,46*,102,i,i,47*,12*,31*,31*,dCAG dye DR=i
COc1ccc(C(C)=O)cc1Cn1c(C)c(C(=O)NCc2cccc(Cl)c2)sc1=O,-2,0,3,·,2,-11,·,·,·,·,
O=C(Nc1ccc(F)cc1)OCc1cn(Cc2cccc(C(F)(F)F)c2)nn1,·,1,-2,·,3,13,·,·,·,·,
Cc1ccc(-c2n[nH]c(=S)n2/N=C/C=C\c2ccccc2[N+](=O)[O-])cc1,1,0,35*,107,8,29*,33,11*,·,·,ADAM10 confirm=1;ADAM17 ctr=0
O=C1C(=Cc2cn(-c3ccccc3)nc2-c2ccc(OCc3ccccc3F)cc2)SC(=S)N1CCS(=O)(=O)O,0,0,72*,·,3,26*,65*,45*,·,·,ADAM10 confirm=7;ADAM17 ctr=0
N#Cc1c(C(F)(F)F)cc(=O)[nH]c1SCC(=O)O,0,0,2,101,-3,-11,·,·,·,·,
Nc1ccc(S(=O)(=O)Nc2nccs2)cc1N=Nc1ccccc1[N+](=O)[O-],2,-1,68*,87,-2,22*,81*,48*,·,·,ADAM10 confirm=3;ADAM17 ctr=0
Cc1ccc(OCCNCC(O)COc2ccccc2)cc1 (centres undefined),2,0,-2,93,1,3,·,·,·,·,
COc1ccc(NC(=O)CNc2cccc(C#N)c2)cc1Cl,-2,0,10,90,-1,-7,·,·,·,·,
COc1ccc(/C=N/Nc2snc(SC)c2C#N)cc1OC,6,16*,50*,105,0,-12,36*,11*,-14,-10,
O=C(O)c1ccc(N2N=C(c3ccccc3)CC2c2ccccc2)cc1 (centres undefined),2,64*,44*,111,i,i,47*,12*,64*,75*,
COc1ccc(CN2C[C@]3(C=C4CCCCC4n4c(=O)n(-c5ccccc5)c(=O)n43)N=C2NC(=O)c2ccccc2)c(OC)c1 (some centres undefined),·,0,52*,·,8,32*,50*,21*,·,·,ADAM10 confirm=4;ADAM17 ctr=2
COc1ccc(NC(=O)Nc2ccc3c(c2)N(C)C(=O)CS3)cc1OC,-1,0,2,106,-3,-11,·,·,·,·,
S=C1NCCN1c1ccc(Cl)cc1,·,0,2,·,-3,-4,·,·,·,·,
CCCCCCCCN1C(=O)[C@@H](CC(=O)N2CCCC2)C[C@@]2(C(=O)OC)C1=C[C@H](C1CCCC1)O[C@@H]2C,·,0,5,·,-2,1,·,·,·,·,
O=C(NNS(=O)(=O)c1ccccc1[N+](=O)[O-])c1cc2ccccc2cc1O,1,14*,36*,103,-2,-24,18,7.6*,22*,20*,
O=C(O)c1ccccc1/C=N/NC(=O)c1cc(-c2ccco2)nc2ccccc12,2,15*,35*,97,-188,i,45*,21*,29*,31*,
CCCCOc1cccc(C(=O)Nc2ccc(S(=O)(=O)Nc3nnc(CC)s3)cc2)c1,1,0,80*,97,1,21*,73*,37*,·,·,ADAM10 confirm=1;ADAM17 ctr=0
Cc1ccccc1NC(=O)CSc1ccc(-c2ccc(-n3cccn3)cc2)nn1,1,0,0,99,-3,-9,·,·,·,·,
COc1ccc(-n2c(O)c(/C=N/NS(=O)(=O)c3ccc(C)c([N+](=O)[O-])c3)c3ccccc3c2=O)cc1OC,7,15*,37*,127,-5,-45,57*,25*,41*,44*,
